Test results taken from PubChem BioAssay (EPA / NIEHS).
Calls of active or inactive are those of the source. The calls were made as follows: active = hit-call score of the fitted dose curve at least 0.9, where 1 is the maximum; inactive = score below 0.9.

What was measured:
[1] = ATG_E_Box_CIS: Attagene CIS-FACTORIAL HepG2 Assay for human Enhancer Box (E-box) (AID 2282936); conditions: HepG2 E-box cis-reporter transcription, actives raise or lower the signal
Procedure, shortened: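 Transiently transfected HepG2, endogenous TF-driven reporters, 24 h dosing. Readout: RT-PCR plus capillary electrophoresis of fluorescent reporter fragments. Gain or loss of signal fitted bidirectionally against DMSO baseline.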

[2] = ATG_M_61_CIS: Attagene CIS-FACTORIAL HepG2 Assay for M61 Transcription Factor (Internal Marker) (AID 2282937); conditions: HepG2 Attagene CIS-FACTORIAL M61 internal marker reporter; actives raise or lower the signal
Procedure, shortened: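 Multiplexed reporter mRNA assay, HepG2 human hepatoma cells, 24 h treatment. Signal: FAM-labelled, HpaI-digested RT-PCR fragments by CE. Fit: bidirectional, baseline DMSO.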

[3] = ATG_EGR_CIS: Attagene CIS-FACTORIAL HepG2 Assay for human Early Growth Response 1 (EGR1) (AID 2282938); conditions: HepG2 Attagene CIS-FACTORIAL EGR reporter mRNA; actives raise or lower the signal
Procedure, shortened: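 Multiplexed cis-reporter system in human hepatoma HepG2 cells, transiently transfected. Cells are dosed for 24 h; reporter transcripts are amplified, fluorescently tagged and sized by capillary electrophoresis, with DMSO as negative control.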

[4] = ATG_M_19_CIS: Attagene CIS-FACTORIAL HepG2 Assay for M19 Transcription Factor (Internal Marker) (AID 2282939); conditions: HepG2 Attagene CIS-FACTORIAL M19 internal marker reporter; actives raise or lower the signal
Procedure, shortened: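 Following a 24 h exposure, RNA from transfected HepG2 cells was reverse-transcribed, PCR-amplified with reporter-specific primers, end-labelled with 6-FAM and HpaI-digested before capillary separation. Values represent gain or loss versus DMSO.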

[5] = ATG_Ets_CIS: Attagene CIS-FACTORIAL HepG2 Assay for human Erythroblast Transformation Specific (ETS) (AID 2282941); conditions: HepG2 ETS cis-reporter transcription, actives raise or lower the signal
Procedure, shortened: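 Endogenous transcription factor activity read as reporter mRNA via RT-PCR and capillary electrophoresis, with gain or loss fitted bidirectionally against DMSO. Human HepG2 liver cells, transiently transfected CIS reporter constructs, 24 h exposure.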

[6] = biological target: Hepatocyte nuclear factor 3-beta (Homo sapiens) (UniProt Q9Y261); experiment: ATG_FoxA2_CIS: Attagene CIS-FACTORIAL HepG2 Assay for human Forkhead box A2 (FOXA2) (AID 2282942); conditions: HepG2 cis-reporter transcription factor activity, 24 h; actives raise or lower the signal
Sequence of Hepatocyte nuclear factor 3-beta (Homo sapiens) (Q9Y261 whole entry, looked up): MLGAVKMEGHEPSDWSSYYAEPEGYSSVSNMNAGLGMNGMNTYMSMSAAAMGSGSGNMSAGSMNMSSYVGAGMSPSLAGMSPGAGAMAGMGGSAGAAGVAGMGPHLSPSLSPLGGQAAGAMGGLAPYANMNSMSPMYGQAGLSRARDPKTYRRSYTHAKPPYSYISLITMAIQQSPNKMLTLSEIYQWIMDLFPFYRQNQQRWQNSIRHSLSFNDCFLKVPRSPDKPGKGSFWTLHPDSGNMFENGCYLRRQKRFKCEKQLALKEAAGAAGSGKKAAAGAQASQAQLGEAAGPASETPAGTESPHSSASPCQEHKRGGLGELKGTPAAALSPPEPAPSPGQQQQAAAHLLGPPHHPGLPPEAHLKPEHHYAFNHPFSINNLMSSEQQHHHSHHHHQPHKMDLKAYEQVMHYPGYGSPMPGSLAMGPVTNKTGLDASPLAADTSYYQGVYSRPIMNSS
Procedure, shortened: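 Multiplexed cis-element reporter assay in transiently transfected HepG2. Twenty-four hours post-dosing, RNA was reverse-transcribed, amplified, FAM-labelled, HpaI-digested and separated by CE. Activity gain or loss relative to DMSO.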

[7] = ATG_FoxO_CIS: Attagene CIS-FACTORIAL HepG2 Assay for human Forkhead box O (FoxO) (AID 2282943); conditions: HepG2 Attagene cis-reporter, FoxO element, mRNA; actives raise or lower the signal
Procedure, shortened: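 HepG2 cells transiently transfected with cis-element-driven reporter units report endogenous FoxO activity. After 24 h chemical exposure, reporter mRNA quantified by RT-PCR, fluorescent labeling, HpaI digestion and capillary electrophoresis; bidirectional fit versus DMSO.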

[8] = ATG_GATA_CIS: Attagene CIS-FACTORIAL HepG2 Assay for human GATA Binding Protein (AID 2282944); conditions: HepG2 GATA cis-element reporter, Attagene multiplex mRNA; actives raise or lower the signal
Procedure, shortened: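 DMSO serves as negative control and baseline for bidirectional fitting of reporter mRNA changes. HepG2 cells bearing transiently transfected cis-promoter reporters were exposed 24 h; transcripts detected via RT-PCR and capillary electrophoresis.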

[9] = biological target: Bile acid receptor (Homo sapiens) (UniProt Q96RI1); experiment: ATG_IR1_CIS: Attagene CIS-FACTORIAL HepG2 Assay for human Nuclear Receptor Subfamily 1 Group H Member 4 (NR1H4), IR1 submotif (AID 2282946); conditions: IR1 reporter transcription, actives raise or lower the signal
Sequence of Bile acid receptor (Homo sapiens) (Q96RI1 whole entry, looked up): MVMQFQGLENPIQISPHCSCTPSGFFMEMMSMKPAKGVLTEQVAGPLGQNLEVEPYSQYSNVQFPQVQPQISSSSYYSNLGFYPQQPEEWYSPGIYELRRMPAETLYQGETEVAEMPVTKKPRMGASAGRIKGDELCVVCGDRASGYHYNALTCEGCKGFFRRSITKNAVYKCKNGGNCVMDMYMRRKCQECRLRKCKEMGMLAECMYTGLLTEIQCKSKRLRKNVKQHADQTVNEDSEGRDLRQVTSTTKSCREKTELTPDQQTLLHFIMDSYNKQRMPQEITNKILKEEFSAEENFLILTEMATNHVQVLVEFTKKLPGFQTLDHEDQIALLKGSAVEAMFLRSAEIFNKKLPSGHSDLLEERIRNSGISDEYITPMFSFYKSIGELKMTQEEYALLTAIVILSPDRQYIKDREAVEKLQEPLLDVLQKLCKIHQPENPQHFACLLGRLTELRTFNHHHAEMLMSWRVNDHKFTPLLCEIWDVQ
Procedure, shortened: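 Fluorescence of capillary-separated, HpaI-digested RT-PCR reporter products gave IR1-element mRNA induction in HepG2 cells 24 h after dosing. Endogenous transcription factors drove the cis-regulated reporters; activity was fitted bidirectionally against DMSO.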

[10] = ATG_GRE_CIS: Attagene CIS-FACTORIAL HepG2 Assay for human Glucocorticoid Response Elements (GRE) (AID 2282947); conditions: HepG2 GRE cis-reporter, Attagene multiplex mRNA; actives raise or lower the signal
Procedure, shortened: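 Read-out: fluorescent reporter-transcript fragments separated by capillary electrophoresis after RT-PCR. Transiently transfected HepG2 cells carrying cis-element-driven reporter units were dosed for 24 h; gain or loss of signal fitted against DMSO control.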

[11] = ATG_ISRE_CIS: Attagene CIS-FACTORIAL HepG2 Assay for human Interferon Regulatory Factor 1 (IRF1) binding to an Interferon-Stimulated Response Element (ISRE) (AID 2282948); conditions: HepG2 ISRE cis-reporter (Attagene), mRNA transcription readout; actives raise or lower the signal
Procedure, shortened: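 Endogenous transcription factor activity read as reporter transcript abundance via RT-PCR and capillary electrophoresis. HepG2 cells transiently transfected, 24 h chemical exposure. Gain or loss fitted against DMSO baseline.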

[12] = ATG_M_32_CIS: Attagene CIS-FACTORIAL HepG2 Assay for M32 Transcription Factor (Internal Marker) (AID 2282949); conditions: HepG2 Attagene cis-factorial M32 reporter, mRNA; actives raise or lower the signal;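 also: background control marker of the multiplexed CIS panel rather than a real target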
Procedure, shortened: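 Using DMSO as baseline, bidirectional curve fits were applied to reporter mRNA signals. These came from transiently transfected HepG2 cells exposed for 24 h, with RNA analysed by RT-PCR, FAM primer extension, HpaI digestion and CE.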

[13] = ATG_M_06_CIS: Attagene CIS-FACTORIAL HepG2 Assay for M06 Transcription Factor (Internal Marker) (AID 2282950); conditions: HepG2 Attagene CIS-FACTORIAL M06 internal marker reporter; actives raise or lower the signal
Procedure, shortened: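 Fluorescence-labelled RT-PCR products from cis-promoter reporter units, cut with HpaI and resolved by capillary electrophoresis, give the signal. Cells are human HepG2, dosed for 24 h. Serves as background control, fitted relative to DMSO.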

[14] = biological target: Hypoxia-inducible factor 1-alpha (Homo sapiens) (UniProt Q16665); experiment: ATG_HIF1a_CIS: Attagene CIS-FACTORIAL HepG2 Assay for human Hypoxia Inducible Factor 1 (HIF1A) (AID 2282951); conditions: HepG2 Attagene cis-factorial HIF1a reporter transcription; actives raise or lower the signal
Sequence of Hypoxia-inducible factor 1-alpha (Homo sapiens) (Q16665 whole entry, looked up): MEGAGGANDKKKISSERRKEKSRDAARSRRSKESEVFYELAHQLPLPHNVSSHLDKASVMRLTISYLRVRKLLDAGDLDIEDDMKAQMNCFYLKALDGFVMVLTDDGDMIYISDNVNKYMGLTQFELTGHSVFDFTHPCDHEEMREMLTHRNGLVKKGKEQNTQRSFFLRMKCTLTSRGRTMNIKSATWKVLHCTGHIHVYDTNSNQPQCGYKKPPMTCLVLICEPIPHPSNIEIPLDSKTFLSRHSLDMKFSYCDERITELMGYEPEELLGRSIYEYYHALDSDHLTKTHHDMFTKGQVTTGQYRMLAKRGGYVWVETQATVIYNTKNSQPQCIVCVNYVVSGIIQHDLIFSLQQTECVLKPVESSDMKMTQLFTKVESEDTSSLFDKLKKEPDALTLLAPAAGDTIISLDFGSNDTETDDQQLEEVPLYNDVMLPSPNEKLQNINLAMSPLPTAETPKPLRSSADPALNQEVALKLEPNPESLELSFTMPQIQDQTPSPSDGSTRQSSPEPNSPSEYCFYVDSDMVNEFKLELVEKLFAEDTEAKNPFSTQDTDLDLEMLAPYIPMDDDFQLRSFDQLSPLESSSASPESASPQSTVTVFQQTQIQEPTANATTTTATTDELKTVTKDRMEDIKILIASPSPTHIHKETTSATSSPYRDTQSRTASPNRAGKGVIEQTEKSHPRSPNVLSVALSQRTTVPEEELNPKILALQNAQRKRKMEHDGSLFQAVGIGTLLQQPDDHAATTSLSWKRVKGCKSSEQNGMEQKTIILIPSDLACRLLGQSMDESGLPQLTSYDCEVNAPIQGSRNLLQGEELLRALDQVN
Procedure, shortened: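 Cis-element reporter constructs were transiently transfected into HepG2 cells, which were treated for 24 h; reporter RNA was reverse-transcribed, amplified, labelled and resolved by capillary electrophoresis.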

[15] = biological target: Heat shock factor protein 1 (Homo sapiens) (UniProt Q00613); experiment: ATG_HSE_CIS: Attagene CIS-FACTORIAL HepG2 Assay for human Heat Shock Transcription Factor 1 (HSE) (AID 2282953); conditions: HepG2 HSE cis-reporter, Attagene RNA transcription; actives raise or lower the signal
Sequence of Heat shock factor protein 1 (Homo sapiens) (Q00613 whole entry, looked up): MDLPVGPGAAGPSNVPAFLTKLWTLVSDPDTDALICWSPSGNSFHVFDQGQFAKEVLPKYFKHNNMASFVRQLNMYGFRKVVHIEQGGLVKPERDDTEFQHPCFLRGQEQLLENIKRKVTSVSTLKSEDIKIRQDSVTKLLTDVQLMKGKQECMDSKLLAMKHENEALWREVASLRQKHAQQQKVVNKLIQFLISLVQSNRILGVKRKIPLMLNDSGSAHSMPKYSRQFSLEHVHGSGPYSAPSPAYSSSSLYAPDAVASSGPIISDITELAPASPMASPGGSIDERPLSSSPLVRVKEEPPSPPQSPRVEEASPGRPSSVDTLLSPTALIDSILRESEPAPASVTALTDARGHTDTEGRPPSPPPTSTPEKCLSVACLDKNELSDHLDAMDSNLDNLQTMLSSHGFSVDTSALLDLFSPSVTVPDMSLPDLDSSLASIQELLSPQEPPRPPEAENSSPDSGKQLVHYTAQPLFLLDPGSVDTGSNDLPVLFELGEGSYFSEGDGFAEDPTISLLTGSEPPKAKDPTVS
Procedure, shortened: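 After a 24 h incubation with test chemical, transfected HepG2 cells were harvested for RNA; reporter transcripts were measured by RT-PCR and capillary electrophoresis. Values reflect gain or loss of signal relative to DMSO.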

[16] = ATG_MRE_CIS: Attagene CIS-FACTORIAL HepG2 Assay for human Metal Responsive Element (MRE) (AID 2282954); conditions: HepG2 MRE cis-reporter transcription, Attagene multiplex; actives raise or lower the signal
Procedure, shortened: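 RT-PCR/capillary electrophoresis readout of reporter mRNA, 24 h post-dosing, in HepG2 cells transfected with multiplexed cis-regulated reporter constructs. Gain or loss of signal fitted bidirectionally against DMSO baseline.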

[17] = ATG_PBREM_CIS: Attagene CIS-FACTORIAL HepG2 Assay for human Phenobarbital-responsive Enhancer Module (PBREM) (AID 2282955); conditions: HepG2 PBREM cis-reporter, Attagene multiplexed transcription; actives raise or lower the signal
Procedure, shortened: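 Multiplexed cis-reporter readout in human hepatoma HepG2 cells; PBREM-regulated transcript quantified after 24 h exposure by fluorescent RT-PCR fragment analysis. Signal changes up or down fitted relative to DMSO.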

[18] = biological target: Hepatocyte nuclear factor 6 (Homo sapiens) (UniProt Q9UBC0); experiment: ATG_HNF6_CIS: Attagene CIS-FACTORIAL HepG2 Assay for human Hepatocyte Nuclear Factor 6 (HNF6) (AID 2282952); conditions: HepG2 Attagene cis-factorial HNF6 reporter transcription; actives raise or lower the signal
Sequence of Hepatocyte nuclear factor 6 (Homo sapiens) (Q9UBC0 whole entry, looked up, the tested form may be a part): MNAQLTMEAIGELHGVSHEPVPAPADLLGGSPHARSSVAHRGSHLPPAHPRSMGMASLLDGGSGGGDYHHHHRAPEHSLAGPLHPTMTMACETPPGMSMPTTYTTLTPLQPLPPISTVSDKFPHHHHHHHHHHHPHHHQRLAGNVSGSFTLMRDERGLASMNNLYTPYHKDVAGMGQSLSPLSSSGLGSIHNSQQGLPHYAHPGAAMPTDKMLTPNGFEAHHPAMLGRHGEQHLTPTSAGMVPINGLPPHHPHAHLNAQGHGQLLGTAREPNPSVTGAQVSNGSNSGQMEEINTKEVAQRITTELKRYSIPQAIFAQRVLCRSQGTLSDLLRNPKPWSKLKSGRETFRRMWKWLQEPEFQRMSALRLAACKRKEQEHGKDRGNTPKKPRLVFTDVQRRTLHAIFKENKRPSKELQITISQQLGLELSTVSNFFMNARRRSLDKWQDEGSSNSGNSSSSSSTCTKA
Procedure, shortened: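 Readout: fluorescent reporter-transcript fragments resolved by capillary electrophoresis after RT-PCR, reflecting endogenous factor activity in transfected HepG2. Exposure 24 h. Gain or loss of signal fitted bidirectionally against DMSO.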

[19] = ATG_GLI_CIS: Attagene CIS-FACTORIAL HepG2 Assay for human Zinc Finger Protein GLI1 (AID 2282945); conditions: HepG2, Attagene cis-factorial reporter mRNA, GLI element; actives raise or lower the signal
Procedure, shortened: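 Transiently transfected HepG2 cells report endogenous transcription factor activity via cis-element-driven reporter units. After 24 h compound exposure, reporter mRNA was measured by RT-PCR with capillary electrophoresis; bidirectional fitting against DMSO baseline.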

[20] = ATG_ERE_CIS: Attagene CIS-FACTORIAL HepG2 Assay for Estrogen Response Element (ERE) (AID 2282940); conditions: HepG2 ERE cis-reporter, Attagene RNA transcript; actives raise or lower the signal
Procedure, shortened: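 HepG2, transient cis-reporter units, 24 h exposure. RNA isolated, oligo(dT) RT, reporter-specific PCR, FAM extension, HpaI cut, CE detection. Gain/loss-of-signal vs DMSO.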

Measured: outcome

Cc1cc(C)nc(NS(=O)(=O)c2ccc(N)cc2)n1
not listed: [18] | [19] | [20]
inactive: all other assays above

Cc1cc(S(=O)(=O)O)ccc1N=Nc1c(O)ccc2ccccc12
not listed: [7] | [10] | [17] | [19] | [20]
inactive: all other assays above

CCCC(C)=O
not listed: [4] | [17] | [20]
inactive: all other assays above

CCCCCCCCCCCC(=O)OCC(O)CO (configuration not stated)
not listed: [4] | [9] | [10] | [12]
inactive: all other assays above

CC(C=O)Cc1ccc(C(C)(C)C)cc1 (configuration not stated)
not listed: [4] | [10] | [17] | [20]
inactive: all other assays above

CC1=C(Br)C(=O)C(Br)=C/C1=C(/c1ccccc1S(=O)(=O)O)c1cc(Br)c(O)c(Br)c1C
not listed: [4] | [10] | [17] | [19] | [20]
inactive: all other assays above

C=C(C)C1CC=C(C)C(=O)C1 (configuration not stated)
not listed: [4] | [9] | [17] | [20]
inactive: all other assays above
